This is one part of a sample in which the strongest signals are shown more often than they occur.
B1: LSECtin (Homo sapiens), Q6UXB4 (protein)
chain: MEQESALRELRERVTQGLAEAGRGREDVRTELFRALEAVRLQNNSCEPCPTSWLSFEGSCYFFSVPKTTWAAAQDHCADASAHLVIVGGLDEQGFLTRNTRGRGYWLGLRAVRHLGKVQGYQWVDGVSLSFSHWNQGEPNDAWGRENCVMMLHTGLWNDAPCDSEKDGWICEKKAQLLTPPSALEPRPLQHVVSWGLLTSLAPGADCQRVFSSSSTAAESQKHLAQHSPVQPSAWALGPPCRPHPNSTHADPT
B2: STA (Solanum tuberosum), Q9S8M0 (protein)
chain: NASPPSPSPLPYPQCGMKKGGGKCIKTGECCSIWGWCGTTNAYCSPGYCQKQCPGPYPEGRCGWQANGKSCPTGTGQCCSNGGWCGTTSDYCASKNCQSQCKLPSPPPPPPPPSPPPPSPPSPPPPSPPPPPPPSPPPPSPPPPSPSPPPPPASPPPPPPALPYPQCGIKKGGGKCIKTGECCSIWGWCGTTNAYCSPGYCQKQCPGPYPEGRCGWQANGKSCPTGTGHCCSNAGWCGTTSDYCAPVNCQAQCNTTTLTSPIKNRMRGIESFMLNVV

Assays:
Test in all cases: glycan array binding signal (z-score within array); higher = stronger binding
Conditions in all cases: glycan notation: IUPAC condensed, linker removed
Fuc(a1-2)Gal(b1-3)GalNAc = target: Fuc(a1-2)Gal(b1-3)GalNAc
Procedure, shortened: (§1)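 Glycan array data came from 3228 arrays in the Consortium for Functional Glycomics database, and only arrays with an available protein sequence were kept. Glycan names were put into IUPAC-condensed notation, and columns mapping to the same glycan were averaged. The binding signal is a within-array Z-score, averaged across arrays of one protein sequence run at different concentrations or buffers and across linkers. A negative Z-score can be read as non-binding.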

Fuc(a1-2)Gal(b1-4)Glc = target: Fuc(a1-2)Gal(b1-4)Glc
Procedure, shortened: as §1

[1] = target: Fuc(a1-2)[Gal(a1-3)]Gal(b1-3)GlcNAc
Procedure, shortened: as §1

[2] = target: Fuc(a1-2)[Gal(a1-4)]Gal(b1-4)GlcNAc
Procedure, shortened: as §1

[3] = target: Fuc(a1-3)[Gal(b1-4)]GlcNAc(b1-4)Gal(b1-4)[Fuc(a1-3)]GlcNAc(b1-4)Gal(b1-4)[Fuc(a1-3)]GlcNAc
Procedure, shortened: as §1

[4] = target: Fuc(a1-3)[Gal3S(b1-4)]Glc6S
Procedure, shortened: as §1

Gal(a1-4)Gal(b1-4)Glc = target: Gal(a1-4)Gal(b1-4)Glc
Procedure, shortened: as §1

Gal(b1-2)Gal = target: Gal(b1-2)Gal
Procedure, shortened: as §1

[5] = target: Gal(b1-3)GlcNAc(b1-3)Gal(b1-4)Glc
Procedure, shortened: as §1

[6] = target: Gal(b1-3)[Fuc(a1-4)]GlcNAc(b1-3)Gal(b1-4)[Fuc(a1-3)]GlcNAc
Procedure, shortened: as §1

GalNAc(b1-3)Gal = target: GalNAc(b1-3)Gal
Procedure, shortened: as §1

[7] = target: GlcNAc(b1-2)Man(a1-3)[GlcNAc(b1-2)Man(a1-6)]Man(b1-4)GlcNAc(b1-4)GlcNAc
Procedure, shortened: as §1

GlcNAc(b1-3)Man = target: GlcNAc(b1-3)Man
Procedure, shortened: as §1

GlcNAc(b1-6)GalNAc = target: GlcNAc(b1-6)GalNAc
Procedure, shortened: as §1

Kdn(a2-3)Gal(b1-4)GlcNAc = target: Kdn(a2-3)Gal(b1-4)GlcNAc
Procedure, shortened: as §1

[8] = target: Man(a1-2)Man(a1-3)[Man(a1-2)Man(a1-6)]Man
Procedure, shortened: as §1

[9] = target: Neu5Ac(a2-3)Gal(b1-3)GalNAc(b1-3)Gal(a1-4)Gal(b1-4)Glc
Procedure, shortened: as §1

[10] = target: Neu5Ac(a2-3)Gal(b1-3)GalNAc6S
Procedure, shortened: as §1

[11] = target: Neu5Ac(a2-3)Gal(b1-4)GlcNAc(b1-6)[Neu5Ac(a2-3)Gal(b1-3)]GalNAc
Procedure, shortened: as §1

[12] = target: Neu5Ac(a2-6)Gal(b1-4)GlcNAc(b1-2)Man(a1-3)[GlcNAc(b1-2)Man(a1-6)]Man(b1-4)GlcNAc(b1-4)GlcNAc
Procedure, shortened: as §1

[13] = target: Neu5Ac(a2-6)Gal(b1-4)GlcNAc(b1-2)Man(a1-6)[GlcNAc(b1-2)Man(a1-3)]Man(b1-4)GlcNAc(b1-4)GlcNAc
Procedure, shortened: as §1

[14] = target: Neu5Ac(a2-6)GalNAc(b1-4)GlcNAc
Procedure, shortened: as §1

Fuc(a1-2)Gal(b1-4)GlcNAc = target: Fuc(a1-2)Gal(b1-4)GlcNAc
Procedure, shortened: as §1

[15] = target: Fuc(a1-2)Gal(b1-4)GlcNAc(b1-3)Gal(b1-4)GlcNAc
Procedure, shortened: as §1

[16] = target: Fuc(a1-2)[Gal(a1-3)]Gal(b1-4)[Fuc(a1-3)]GlcNAc
Procedure, shortened: as §1

[17] = target: Gal(b1-3)GalNAc(b1-4)Gal(b1-4)Glc
Procedure, shortened: as §1

[18] = target: Gal(b1-3)[Fuc(a1-4)]GlcNAc(b1-3)Gal(b1-4)GlcNAc
Procedure, shortened: as §1

Gal(b1-4)Glc = target: Gal(b1-4)Glc
Procedure, shortened: as §1

[19] = target: Gal(b1-4)GlcNAc(b1-3)Gal(b1-4)Glc
Procedure, shortened: as §1

[20] = target: Gal(b1-4)GlcNAc(b1-3)Gal(b1-4)GlcNAc(b1-3)Gal(b1-4)GlcNAc
Procedure, shortened: as §1

[21] = target: Gal(b1-4)GlcNAc(b1-3)GalNAc
Procedure, shortened: as §1

[22] = target: GlcNAc(b1-4)GlcNAc(b1-4)GlcNAc(b1-4)GlcNAc(b1-4)GlcNAc(b1-4)GlcNAc
Procedure, shortened: as §1

[23] = target: Neu5Ac(a2-3)Gal(b1-3)[Fuc(a1-4)]GlcNAc(b1-3)Gal(b1-4)[Fuc(a1-3)]GlcNAc
Procedure, shortened: as §1

[24] = target: Neu5Ac(a2-3)GalNAc(b1-4)GlcNAc
Procedure, shortened: as §1

[25] = target: Neu5Ac(a2-6)Gal(b1-4)GlcNAc(b1-3)Gal(b1-4)[Fuc(a1-3)]GlcNAc(b1-3)Gal(b1-4)[Fuc(a1-3)]GlcNAc
Procedure, shortened: as §1

[26] = target: Neu5Gc(a2-3)Gal(b1-3)[Fuc(a1-4)]GlcNAc
Procedure, shortened: as §1

Neu5Gc(a2-3)Gal(b1-4)Glc = target: Neu5Gc(a2-3)Gal(b1-4)Glc
Procedure, shortened: as §1

| Binder | glycan array binding signal (z-score) (Fuc(a1-2)Gal(b1-3)GalNAc) | glycan array binding signal (z-score) (Fuc(a1-2)Gal(b1-4)Glc) | glycan array binding signal (z-score) [1] | glycan array binding signal (z-score) [2] | glycan array binding signal (z-score) [3] | glycan array binding signal (z-score) [4] | glycan array binding signal (z-score) (Gal(a1-4)Gal(b1-4)Glc) | glycan array binding signal (z-score) (Gal(b1-2)Gal) | glycan array binding signal (z-score) [5] | glycan array binding signal (z-score) [6] | glycan array binding signal (z-score) (GalNAc(b1-3)Gal) | glycan array binding signal (z-score) [7] | glycan array binding signal (z-score) (GlcNAc(b1-3)Man) | glycan array binding signal (z-score) (GlcNAc(b1-6)GalNAc) | glycan array binding signal (z-score) (Kdn(a2-3)Gal(b1-4)GlcNAc) | glycan array binding signal (z-score) [8] | glycan array binding signal (z-score) [9] | glycan array binding signal (z-score) [10] | glycan array binding signal (z-score) [11] | glycan array binding signal (z-score) [12] | glycan array binding signal (z-score) [13] | glycan array binding signal (z-score) [14] | glycan array binding signal (z-score) (Fuc(a1-2)Gal(b1-4)GlcNAc) | glycan array binding signal (z-score) [15] | glycan array binding signal (z-score) [16] | glycan array binding signal (z-score) [17] | glycan array binding signal (z-score) [18] | glycan array binding signal (z-score) (Gal(b1-4)Glc) | glycan array binding signal (z-score) [19] | glycan array binding signal (z-score) [20] | glycan array binding signal (z-score) [21] | glycan array binding signal (z-score) [22] | glycan array binding signal (z-score) [23] | glycan array binding signal (z-score) [24] | glycan array binding signal (z-score) [25] | glycan array binding signal (z-score) [26] | glycan array binding signal (z-score) (Neu5Gc(a2-3)Gal(b1-4)Glc) |
| --- | --- | --- | --- | --- | --- | --- | --- | --- | --- | --- | --- | --- | --- | --- | --- | --- | --- | --- | --- | --- | --- | --- | --- | --- | --- | --- | --- | --- | --- | --- | --- | --- | --- | --- | --- | --- | --- |
| B1 | -0.303 | 3.15 | -0.278 | 2.9 | -0.279 | 0.092 | -0.309 | -0.302 | -0.295 | -0.241 | -0.287 | 5.09 | 0.057 | -0.174 | -0.308 | 0.406 | -0.275 | -0.307 | -0.297 | 5.63 | 5.21 | -0.301 |  |  |  |  |  |  |  |  |  |  |  |  |  |  |  |
| B2 | -0.582 |  |  |  |  |  |  |  |  |  |  |  |  |  |  |  |  |  |  |  |  |  | 2.12 | 2.12 | -0.593 | -0.595 | -0.584 | -0.586 | 1.35 | 2.26 | -0.564 | 2.18 | -0.589 | 2.22 | -0.578 | -0.58 | -0.591 |
